Each structure is given as a SMILES string. About 83,000 compounds went through this panel and 20% of them were active in at least one assay; those are over-represented in the sample as a whole.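 Method: cells in 96-well plates; compound added at one concentration; 48 h incubation; percent growth measured; values under 10 scored active.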 Unmarked numbers belong to inactive results. Active and inactive are the calls of the source.

For the experiment, the system named is HCT-116 colon. In words: NCI-60 one-dose screen, 48 h (100 = growth as untreated, 0 = no growth, -100 = all killed). Conditions: 10 µM.
Consider `COc1cc(/C=C/C(=O)c2ccc(C(F)(F)F)cc2)ccc1Oc1nc(Nc2ccc(F)cc2)nc(N(C)C)n1`, for which the growth was 7.06% (active).

In the case of `Cc1ccc(/C=C/C(=O)c2ccc(NC(=O)CSc3nnc(-c4c[nH]c5ccccc45)n3-c3ccccc3)cc2)c(C)c1`, the growth is -4.32% (active).

In the case of `COc1ccc(/C=C/C(=O)c2ccc(S(=O)(=O)NCCNc3nc(Nc4ccc(F)cc4)nc(N(C)C)n3)cc2)cc1`, the growth is -67% (active).

With `N#Cc1c(-c2ccc(Cl)cc2)cc(-c2ccccc2)nc1OCc1ccccc1`, the growth was 53.7%.

With `Nc1nnc(-c2c[nH]c3ncccc23)c(-c2c[nH]c3ccc(Br)cc23)n1`, the growth was 21.9%.

On to `CC(=O)OC[C@@]1(C)C2CC[C@]3(C)C(CC=C4C5CC(C)(C)CC[C@]5(C(=O)Nc5ccccc5)CC[C@]43C)[C@@]2(C)C[C@@H](OC(C)=O)[C@@H]1OC(C)=O` (stereo partly specified), for which the growth was 25.4%.

As to `O=C(CSc1nnc(-c2c[nH]c3ccccc23)n1-c1ccccc1)Nc1ccc(C(=O)/C=C/c2cccc([N+](=O)[O-])c2)cc1`, the growth is -54% (active).

For the compound `C/C(=C\c1ccc(O)cc1O)c1ccc2ccc(O)cc2[o+]1`, the growth was 26.9%.

Regarding `O=C(CSc1nnc(-c2c[nH]c3ccccc23)n1-c1ccccc1)c1ccc(Br)cc1`, the growth is 54.3%.

Regarding `COC(=O)c1c(C(=O)OC)c2n(c1C)[C@@H]([C@@H](C)[C@H]1CC[C@H]3[C@@H]4CCC5=CC(=O)CC[C@]5(C)[C@H]4CC[C@]13C)SC2`, the growth is 23.2%.

Turning to `COc1ccc(C(=O)/C=C/c2cc(C(F)(F)F)cc(C(F)(F)F)c2)cc1S(N)(=O)=O`, the growth was -59.1% (active).

For the origin of these results see PubChem BioAssay (NCI).
